For 122 compounds, outcome results are on record in PubChem BioAssay AID492952 (Southern Research Specialized Biocontainment Screening …, 2010).

The whole screen tested about 2,300 compounds, of which about 1,500 (65%) were called active. The rule behind the calls is not given here. So high a share suggests a set chosen from earlier hits. Some of the results follow. Results with a measured potency or affinity are listed apart.

The test can be described thus: replicating M. tuberculosis growth inhibition, dose response, non-replicating M. tuberculosis project, H37Rv (AID 492952).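 Note: Mycobacterium tuberculosis grown in culture; growth inhibition read after a week of incubation.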 The following applies: series mostly up to 50 µM.
Regarding `CC(=O)CCC1CC(c2ccc(Cl)cc2)=NO1` (configuration not stated), the call was inactive.

Take `COC(=O)c1ccccc1NC(=O)C1CC(c2ccc(F)cc2)=NO1` (configuration not stated): the outcome was inactive.

Regarding `COc1ccc(OCCC(=O)OCC(=O)Nc2ccc(Br)cc2)cc1`, the result was inactive.

Take `CC(C)(C)c1ccc(OCCC(=O)OCC(=O)NC2CCCCC2)cc1`: the compound was called inactive.

Regarding `O=C(COc1ccc([N+](=O)[O-])cc1)NNC(=O)c1cccs1`, the result was inactive.

Regarding `CC/C(=C\c1oc2cc3ccccc3cc2[n+]1CC)Nc1ccccc1`, the compound was called inactive.

Consider `CCc1nnc(NC(=O)CN2CCN(c3ccccc3F)CC2)s1`, for which the outcome was inactive.

With `Brc1ccc(OCCCCN2CCCCC2)cc1`, the outcome was inactive.

For the compound `CCOC(=O)c1c(-c2ccc(C)o2)csc1NC(=O)CN1CCCCC1`, the compound was called inactive.

For the compound `COc1ccc2cc(C(=O)NCc3ccccc3)c(=O)oc2c1`, the call was inactive.

Regarding `NC(=O)N/N=C/c1ccccc1OC(=O)c1cc2ccccc2oc1=O`, the call was inactive.

As for `COCCNC(=O)c1cc2cc(Cl)cc(Cl)c2oc1=O`, the compound was classed as inactive.

With `COc1cccc2cc(C(=O)c3ccc([N+](=O)[O-])cc3)oc12`, the compound was classed as inactive.

On to `CC(C)[C@H](NC(=O)c1ccc(Br)cc1)C(=O)NC1CCCCC1`, for which the result was inactive.

With `Oc1ccc(Cl)cc1CNCc1ccc(F)cc1`, the call was inactive.

As to `O=C(N/N=C/c1coc2ccccc2c1=O)c1ccc(Cl)cc1`, the compound was classed as inactive.

In the case of `C=CCn1c(=O)c(C(=O)Nc2cccnc2)c(O)c2ccccc21`, the compound was called inactive.

With `O=C(N/N=C/c1cccc(F)c1)c1c(O)c2ccccc2[nH]c1=O`, the compound was classed as inactive.

Regarding `O=C1CC(N2CCSCC2)C(=O)N1CCc1ccccc1` (configuration not stated), the compound was classed as inactive.

Take `Cc1cc2ccccc2n1CCNC(=O)C(C)(C)C`: the compound was called inactive.

Consider `O=C(COc1ccc(Cl)cc1)Nc1ccc2[nH]ncc2c1`, for which the outcome was inactive.

`CC1CCN(CCOCCSc2ccc(Cl)cc2)CC1`: the call was inactive.

Turning to `CCCCCCNC(=O)c1ccc(Br)o1`, the outcome was inactive.

As to `COc1ccc(C(=O)Nc2ccccc2C(=O)N/N=C/c2ccco2)cc1`, the call was inactive.

On to `CCOc1ccc(OCc2ccc(C(=O)N/N=C(\C)c3ccccn3)cc2)cc1`, for which the compound was called inactive.

Consider `C=CCNc1nc(C(=O)OCC(=O)c2cccc(Br)c2)cs1`, for which the result was inactive.

`CC(=O)NCCOC(=O)Nc1sc(=S)n(C)c1C`: the compound was called inactive.

Consider `C/C(=N\Nc1ccc(Cl)cc1)c1ccccn1`, for which the compound was classed as inactive.

Regarding `Cc1cc(O)c(-c2cc(O)c(C)cc2O)cc1O`, the call was inactive.

As for `O=C(COC(=O)c1ccccn1)Nc1cccc(Cl)c1Cl`, the call was inactive.

As to `COC(=O)c1ccc(COC(=O)CCS(=O)(=O)c2ccc(C)cc2)cc1`, the compound was called inactive.

For `CC(C)(C)C(=O)COc1ccccc1[N+](=O)[O-]`, the outcome was inactive.

In the case of `COCCn1c(C)cc(C(=O)COC(=O)c2ccc(Br)o2)c1C`, the call was inactive.

Regarding `C=CC[n+]1ccn(-c2nc3ccccc3nc2[N-]S(=O)(=O)c2cccs2)c1`, the result was inactive.

As for `CCCCSc1nnc(-c2cc(Br)ccc2N)c(=O)[nH]1`, the result was inactive.

Turning to `CC(Cc1cccs1)NC(=O)c1cccc(Cl)c1` (configuration not stated), the compound was classed as inactive.

As to `C/C(=N\NC(=O)c1cccs1)c1ccc2c(c1)OCO2`, the compound was called inactive.

As to `Cc1ccc(C(=O)CCNc2ccc(Br)cc2)o1`, the result was inactive.

Take `Cc1ccc(C(=O)CCNc2ccc(F)c(Cl)c2)o1`: the outcome was inactive.

In the case of `Cc1ccc(NC(CC(=O)c2ccccc2)C(=O)O)cc1Cl` (configuration not stated), the outcome was inactive.

On to `CC(C)COc1ccc(C(=O)CCN2CCCCC2)cc1`, for which the outcome was inactive.

In the case of `COc1cc(C(=O)CCN2CCC(c3ccccc3)C2)cc(OC)c1OC` (configuration not stated), the compound was called inactive.

For the compound `CC(C)Oc1ccc(C(=O)CCN2CCCCC2)cc1`, the call was inactive.

For `CCCCc1ccc(NS(=O)(=O)c2c(C)n(C)c(=O)n(C)c2=O)cc1`, the call was inactive.

Turning to `C=C(C)C1CC=C(C)/C(=N/NC(=O)CNc2ccc(OCC)cc2)C1` (configuration not stated), the compound was called inactive.

On to `CC1N(C)c2cccc3cccc(c23)N1C`, for which the outcome was inactive.

For `CCCCCCCCCCn1ccc(=N)cc1`, the compound was called inactive.

For `CCc1ccc(OCCCC(=O)NCc2ccco2)cc1`, the compound was called inactive.

Regarding `Nc1ccc2c(c1)oc1ccccc12`, the result was inactive.

For `CCOC(=O)c1cn(Cc2cccc(Cl)c2)nn1`, the outcome was inactive.

Consider `COc1cc(/C=N/Nc2ccc(Cl)c(C(=O)O)c2)ccc1OC(=O)c1ccco1`, for which the outcome was inactive.

Take `COc1cc(/C=C2\C(=O)N(c3ccc(S(N)(=O)=O)cc3)N=C2C)ccc1OC(=O)c1ccco1`: the outcome was inactive.

Regarding `O=C(COc1ccccc1)NNc1nc2ccccc2s1`, the call was inactive.

Turning to `CC/C(=C\C=C\[C@@H]1C=C[C@@H]2CCC[C@H]2[C@@H]1C(=O)c1ccc[nH]1)[C@@H]1O[C@@H]([C@@H](C)C(=O)O)CC[C@@H]1C`, the compound was called inactive.

In the case of `Cc1cccc(NCc2ccc([N+](=O)[O-])s2)c1`, the compound was classed as inactive.

On to `CCCc1nnc(-c2ccc(OC)cc2)o1`, for which the compound was called inactive.

`CCc1cc(C=NC2CCCCC2)c(O)s1`: the compound was classed as inactive.

Turning to `CCc1ccc(C(=O)NC2CCCCC2)s1`, the result was inactive.

Consider `CC(=O)c1c(O)cc(=O)n(-c2ccccc2)c1-c1ccc(C)cc1`, for which the compound was called inactive.

Regarding `CCOC(=O)c1c(NC(=O)COC(=O)c2ccccn2)sc2c1CCC2`, the compound was called inactive.

Consider `O=C(Oc1cccc([N+](=O)[O-])c1)c1ccc2c(=O)n3c(nc2c1)CCC3`, for which the call was inactive.

Take `Cc1ccc2c(CC(=O)OCC(=O)Nc3ccc(Cl)cn3)coc2c1`: the outcome was inactive.

Regarding `O=C(Nc1ccccc1N1CCCC1)c1cccc(F)c1`, the call was inactive.

With `Cc1ccc(NC(=O)CN(C)C2CCCCC2)cc1Br`, the call was inactive.

As to `O=C(Nc1ncccc1O)c1ccc(Oc2ccccc2)cc1`, the result was inactive.

For the compound `O=C(Nc1ncccn1)c1ccc([N+](=O)[O-])o1`, the call was inactive.

In the case of `Cc1noc(C)c1COc1ccc(C(=O)Nc2ccccn2)cc1`, the result was inactive.

Regarding `O=C(Nc1cccnc1)c1ccc(-c2ccc(Cl)cc2)o1`, the call was inactive.

In the case of `CCOC(=O)c1ccc(N=C2SC(C(=O)Nc3ccc(C(=O)O)cc3)CC(=O)N2Cc2cccs2)cc1` (configuration not stated), the compound was called inactive.

Consider `COC(=O)C1=C(C(=O)OC)C(c2cc(Cl)ccc2O)c2sc(=O)[nH]c2S1` (configuration not stated), for which the compound was classed as inactive.

With `Cc1ccc(SCCC(=O)OCC(=O)NCC2CCCCC2)cc1`, the call was inactive.

Consider `COc1ccccc1NC(=O)CCN1CCN(c2ccc(Cl)cc2)CC1`, for which the compound was called inactive.

Turning to `CC(/C=C/c1ccc2c(c1)OCO2)=N/NC(=O)C1COc2ccccc2O1` (configuration not stated), the compound was called inactive.

Turning to `CC(/C=C/c1ccco1)=N/NC(=O)c1ccc(C)nc1`, the call was inactive.

As to `O=C(N/N=C/c1ccc(Br)s1)c1cccnc1`, the compound was called inactive.

For the compound `O=C(N/N=C/c1ccc[nH]1)c1cccnc1`, the result was inactive.

`Cn1cccc1/C=N/NC(=O)c1ccco1`: the result was inactive.

For `O=C(N/N=C/c1ccc[nH]1)c1ccc(Cl)cc1`, the outcome was inactive.

Consider `O=C(O)c1ccc(-n2nc(C(F)(F)F)c3c2CCCC3)cc1`, for which the call was inactive.

For the compound `CCc1cc2c3c(c1)C(C)CC(C)(C)N3C(=O)/C2=C1\SC(=O)NC1=O` (configuration not stated), the compound was classed as inactive.

As for `COc1cccc(-c2nc(C=O)cs2)c1`, the compound was classed as inactive.

With `Cc1ccnc(-n2c(C)cc(/C=C3\C(=O)NC(=S)N(C)C3=O)c2C)c1`, the outcome was inactive.

On to `Cc1cc(C=C2C(=O)N(C)C(=S)N(C)C2=O)c(C)n1-c1cccnc1`, for which the outcome was inactive.

In the case of `CCCCCCCC(=O)NNC(=O)c1ccc(F)cc1`, the outcome was inactive.

On to `Cc1ccc(S(=O)(=O)CCC(=O)Nc2nc(-c3ccncc3)cs2)cc1`, for which the outcome was inactive.

`CCCCOc1ccc(NC(=O)CN2CCN(Cc3ccccc3)CC2)cc1`: the compound was called inactive.

As for `O=C(NN=C1C2CC3CC1CC(Cl)(C3)C2)c1cccs1`, the result was inactive.

As for `Cc1ccc(NC(=O)C2COc3ccccc3O2)nc1` (configuration not stated), the result was inactive.

`CCC(=O)N/N=C/c1ccc(-c2ccc(Cl)cc2)o1`: the call was inactive.

As to `Cc1cccc(C)c1N1C(=O)CC(N2CCSCC2)C1=O` (configuration not stated), the call was inactive.

Take `CCCCCCCC(=O)N/N=C(/C)c1c(O)cc(C)oc1=O`: the compound was classed as inactive.

In the case of `Cc1cc(CN(C)C)c(O)c(C2(C)CCCCC2)c1`, the compound was called inactive.

For `COc1ccccc1C(c1nnnn1Cc1ccccc1)N1CCC(C(N)=O)CC1` (configuration not stated), the call was inactive.

For the compound `O=C(N/N=C/c1ccc[nH]1)c1ccc2c(c1)OCO2`, the compound was classed as inactive.

Take `O=C(CC1CC2CCC1C2)NCc1cccs1` (configuration not stated): the outcome was inactive.

For the compound `O=C(NCc1cccs1)c1ccc(Br)o1`, the compound was classed as inactive.

As to `Cc1cc(C(=O)N/N=C/c2cccc(Cl)c2Cl)no1`, the call was inactive.

As to `CC(C)c1cc(C(=O)N/N=C/C=C/c2ccccc2)n[nH]1`, the result was inactive.

On to `CC1(CCc2ccc3c(c2)OCO3)NC(=O)c2ccccc2N1` (configuration not stated), for which the result was inactive.

`O=C(N/N=C/c1cc(Br)cc(Cl)c1O)c1ccc2c(c1)OCO2`: the compound was classed as inactive.

For the compound `CC1=CC(=O)NP(=O)(Oc2ccc3ccccc3c2)N1` (configuration not stated), the outcome was inactive.

With `CCN(CC)CCNC(=O)c1[nH]c2ccc(OCc3ccccc3)cc2c1C`, the compound was called inactive.

Turning to `Cc1cc2cc(CNC(=O)COc3ccccc3)ccc2n1C`, the result was inactive.

For the compound `CC(=O)c1c(C)n(C)c2ccc(OC(=O)c3ccco3)cc12`, the outcome was inactive.

As for `CCOc1ccc(-c2ccc(SCC)nn2)cc1`, the compound was called inactive.

For the compound `Oc1ccccc1Nc1nc(NCC2CCCO2)c2ccccc2n1` (configuration not stated), the outcome was inactive.

For the compound `CCCCCCC1CC(C)(C(=O)CNc2nncs2)OC1=O` (configuration not stated), the outcome was inactive.

Take `Cc1cc2nc(CSc3ccc(Cl)cc3)cc(=O)n2[nH]1`: the call was inactive.

Turning to `Cc1cc(C)c2sc(NC(=O)C3=COCCO3)nc2c1`, the outcome was inactive.

As for `O=C(c1nnc(-c2ccc(Cl)cc2)o1)C1CCCC1`, the result was inactive.

Take `CN(C)Cc1ccccc1Sc1ccccc1Br`: the result was inactive.

In the case of `C(#CCN1CCOCC1)COCc1ccccc1`, the call was inactive.

For `CNC(=O)c1[nH]cnc1C(=O)Nc1ccc(Cl)cc1`, the call was inactive.

Take `COc1ccc(/C(=N/O)C(C)(C)NO)cc1`: the compound was classed as inactive.

Take `CC1COC(=O)C(NNc2ccc(Cl)c(Cl)c2)=N1` (configuration not stated): the compound was classed as inactive.

On to `CCOC(=O)C1CCCN(Cc2ccc(OCc3ccccc3)cc2)C1` (configuration not stated), for which the call was inactive.

`O=C(NC(=S)NCCc1ccccc1)c1ccccc1`: the outcome was inactive.

For `CC(C)c1ccc(N2C(=O)CC(Sc3ncn[nH]3)C2=O)cc1` (configuration not stated), the compound was classed as inactive.

As to `CC1=NN(C(=O)c2csc(C(C)C)c2)C(O)(C(F)(F)F)C1` (configuration not stated), the call was inactive.

In the case of `CC1=NN(C(=O)c2csc(C)c2)C(O)(C(F)(F)F)C1` (configuration not stated), the result was inactive.

As for `O=C(COC(=O)c1ccc(Br)o1)Nc1ncc([N+](=O)[O-])s1`, the outcome was inactive.

In the case of `Nc1cccn2c(-c3ccc(Cl)cc3)cnc12`, the compound was called inactive.
